Test systems include T-47D breast; BT-549 breast; MDA-MB-435 melanoma; SW-620 colon; MCF7 breast; HCT-116 colon; HCC-2998 colon; KM12 colon.
Assay in all cases: NCI-60 one-dose screen, 48 h (100 = growth as untreated, 0 = no growth, -100 = all killed)
Common to all, as to details: 10 µM unless noted

SMILES strings stand for the structures. “And” between values parts separate entries of the source, which are not always exact repeats. Identical values can stand only once. The panel holds about 83,000 compounds, 20% with a hit somewhere; the sample as a whole holds those more often.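 A percent growth of 40 corresponds to 60% growth inhibition; 0 means no net growth; -100 means all cells died. Active threshold: below 10.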 The source made the active and inactive calls.

In the case of `CCNCc1ccccc1`, the growth with T-47D breast is 98.3% (inactive); with BT-549 breast it was 124% (inactive); with MDA-MB-435 melanoma it was 110% (inactive); in the experiment with SW-620 colon, 108% (inactive); with MCF7 breast it was 98.7% (inactive); in the experiment on HCT-116 colon, 97.6% (inactive). Further, the growth in the experiment with HCC-2998 colon and with KM12 colon was 99.8% (inactive) each time.
For `CN(C)CC(CN(C)C)C(O)c1ccccc1` (centres undefined), the growth was 95.2% (inactive) in the experiment with T-47D breast; 101% (inactive) in the experiment with BT-549 breast; 112% (inactive) in the experiment on MDA-MB-435 melanoma; 111% (inactive) with SW-620 colon; 98.5% (inactive) in the experiment with MCF7 breast; 101% (inactive) in the experiment on HCT-116 colon. For the same molecule, the results for the growth with HCC-2998 colon and in the experiment with KM12 colon were 111% (inactive) and 102% (inactive), respectively.
Turning to `COc1cc(NCCCCCCCNC(C)C)c2nccc(C)c2c1`, the growth in the experiment with T-47D breast was 59.9% (inactive); in the experiment with BT-549 breast, 85.7% (inactive) and 64.2% (inactive); in the experiment with MDA-MB-435 melanoma it was 93.9% (inactive) and 7.03% (active); in the experiment with SW-620 colon, 98% (inactive) and 73% (inactive); in the experiment on MCF7 breast, -1.6% (active) and -9.72% (active); with HCT-116 colon it was 73.3% (inactive) and 50.4% (inactive). For the same molecule, the growth with HCC-2998 colon was 67.2% (inactive) and 61.5% (inactive); with KM12 colon it was 92.6% (inactive) and 73.1% (inactive).
Take `CS(=O)(=O)OCC1NC(=O)C(COS(C)(=O)=O)NC1=O` (centres undefined): the growth was 104% (inactive) and 105% (inactive) in the experiment on T-47D breast; 78.1% (inactive) and 30.1% (inactive) with BT-549 breast; 107% (inactive) and 90.7% (inactive) in the experiment on MDA-MB-435 melanoma; 106% (inactive) and 104% (inactive) in the experiment with SW-620 colon; 93% (inactive) and 85% (inactive) with MCF7 breast; 93.7% (inactive) and 93.8% (inactive) in the experiment with HCT-116 colon. Moreover, the growth in the experiment with HCC-2998 colon was 89.7% (inactive) and 103% (inactive); with KM12 colon it was 104% (inactive) and 83.9% (inactive).
Consider `O=C(NC(=O)c1ccc(F)c(Cl)c1)NC1CC1`, for which the growth in the experiment on T-47D breast is 91.8% (inactive); with BT-549 breast, 107% (inactive) and 109% (inactive); with MDA-MB-435 melanoma, 114% (inactive) and 102% (inactive); with SW-620 colon, 104% (inactive) and 100% (inactive); with MCF7 breast it was 100% (inactive) and 89.6% (inactive); in the experiment on HCT-116 colon, 104% (inactive) and 105% (inactive). The growth with HCC-2998 colon was 96.2% (inactive) and 106% (inactive); in the experiment on KM12 colon, 105% (inactive) and 101% (inactive).
Turning to `Cc1cccc(Cl)c1N`, the growth is 110% (inactive) with T-47D breast; 111% (inactive) with BT-549 breast; 95.7% (inactive) in the experiment with MDA-MB-435 melanoma; 96.9% (inactive) in the experiment on SW-620 colon; 99% (inactive) in the experiment on MCF7 breast; 113% (inactive) in the experiment with HCT-116 colon. Besides, the growth in the experiment with HCC-2998 colon is 102% (inactive); in the experiment with KM12 colon it was 110% (inactive).
As for `CCCCCCC(C)CC1=C(O)c2ccccc2C(=O)C1=O` (centres undefined), the growth with T-47D breast is 72.9% (inactive); in the experiment with BT-549 breast, 49% (inactive); with MDA-MB-435 melanoma it was 42.7% (inactive); with SW-620 colon, 35.4% (inactive); with MCF7 breast, 25.9% (inactive); with HCT-116 colon it was 23.6% (inactive). For the same molecule, the growth in the experiment with HCC-2998 colon was 54.9% (inactive); in the experiment with KM12 colon, 41.2% (inactive).
With `O=C(O)COc1ccccc1F`, the growth in the experiment on T-47D breast is 107% (inactive); with BT-549 breast it was 108% (inactive); in the experiment with MDA-MB-435 melanoma, 108% (inactive); in the experiment on SW-620 colon, 104% (inactive); in the experiment on MCF7 breast, 107% (inactive); in the experiment on HCT-116 colon, 95.5% (inactive). Moreover, the growth was 111% (inactive) in the experiment with HCC-2998 colon and 104% (inactive) in the experiment on KM12 colon.
For `O=C1C(=O)c2ccccc2C(O)=C1CC=C(Cl)Cl`, the growth in the experiment with T-47D breast is 80.8% (inactive) and 69% (inactive); with BT-549 breast it was 63% (inactive) and 71.6% (inactive); with MDA-MB-435 melanoma it was 43.8% (inactive) and 52.5% (inactive); with SW-620 colon, 50.1% (inactive) and 52.6% (inactive); in the experiment on MCF7 breast it was 37.9% (inactive) and 44.7% (inactive); in the experiment with HCT-116 colon, 27.9% (inactive) and 40% (inactive). Moreover, the growth in the experiment on HCC-2998 colon was 61.8% (inactive) and 64.4% (inactive); in the experiment with KM12 colon, 48.1% (inactive) and 45.8% (inactive).
Take `Cc1ccc(S(=O)(=O)n2ccnc2)cc1`: the growth with T-47D breast was 96.8% (inactive); with BT-549 breast, 122% (inactive); in the experiment with MDA-MB-435 melanoma it was 108% (inactive); in the experiment with SW-620 colon, 109% (inactive); in the experiment on MCF7 breast, 99% (inactive); in the experiment with HCT-116 colon, 98% (inactive). For the same molecule, the values for the growth in the experiment on HCC-2998 colon and in the experiment on KM12 colon were 102% (inactive) and 95.8% (inactive), respectively.
Regarding `CN(C=O)c1ccccc1`, the growth in the experiment on T-47D breast is 86.7% (inactive); in the experiment on BT-549 breast, 93.1% (inactive); with MDA-MB-435 melanoma it was 102% (inactive); in the experiment on SW-620 colon, 104% (inactive); with MCF7 breast it was 87.4% (inactive); in the experiment on HCT-116 colon, 89% (inactive). Also, the growth with HCC-2998 colon was 101% (inactive); in the experiment on KM12 colon, 110% (inactive).
As for `O=C(c1ccc(Cl)cc1)C1C(c2ccccc2)C1[N+](=O)[O-]` (centres undefined), the growth is 89.3% (inactive) in the experiment on T-47D breast; 99.3% (inactive) in the experiment with BT-549 breast; 114% (inactive) in the experiment on MDA-MB-435 melanoma; 104% (inactive) in the experiment with SW-620 colon; 96% (inactive) with MCF7 breast; 106% (inactive) with HCT-116 colon. In addition, the values for the growth with HCC-2998 colon and in the experiment on KM12 colon were 96.9% (inactive) and 97.9% (inactive), respectively.
`Nc1[nH][nH]c(=O)c1N=Nc1ccccc1`: the growth in the experiment on T-47D breast was 113% (inactive) and 102% (inactive); in the experiment with BT-549 breast, 101% (inactive) and 133% (inactive); in the experiment with MDA-MB-435 melanoma it was 103% (inactive) and 99.7% (inactive); in the experiment on SW-620 colon, 97.5% (inactive) and 114% (inactive); in the experiment with MCF7 breast, 92.9% (inactive) and 94.5% (inactive); in the experiment with HCT-116 colon it was 104% (inactive) and 102% (inactive). The growth in the experiment on HCC-2998 colon is 97.9% (inactive) and 104% (inactive); with KM12 colon it was 105% (inactive) and 106% (inactive).

For the origin of these results see PubChem BioAssay (NCI).
